Measurements taken from PubChem BioAssay AID1159580 (chemical genetic matrix, 2015).
The campaign covered roughly 5,500 compounds. About 2,000 (36%) were called active. About 18% were inconclusive and are not listed. Cut-off read from the data, not from the text of the source: active = normalized growth mostly below about 0.91 (no sharp cut-off); inconclusive = no clear call, values can overlap the other calls; inactive = mostly above about 0.92. The list shows a part of the results.

Assay: chemical genetic growth profiling, strain panel (AID 1159580);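 note: tested at 20 µM; growth read once vehicle control cultures reached saturation at 30 °C; 1 = growth at the plate median or of vehicle wells; lower values mean less growth of the strain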
Details: growth OD

Measured: normalized growth

COc1ccc(OC)c(C(O)C(C)N)c1 (stereo unspecified)
inactive: S. cerevisiae deletion strains, locus YJR066W, strain TOR1, active compounds read low 0.991 | S. cerevisiae deletion strains, locus YJR075W, strain HOC1, active compounds read low 0.999 | S. cerevisiae deletion strains, locus YKL009W, strain mrt4, active compounds read low 0.995 | S. cerevisiae deletion strains, locus YKL068W, active compounds read low 0.997 | S. cerevisiae deletion strains, locus YKL085W, strain MDH1 (second series), active compounds read low 1 | S. cerevisiae deletion strains, locus YKL085W, strain MDH1, active compounds read low 1 | S. cerevisiae deletion strains, locus YKL160W, strain elf1, active compounds read low 0.983 | S. cerevisiae deletion strains, locus YKL190W, strain CNB1, active compounds read low 1.02 | S. cerevisiae deletion strains, locus YKR001C, strain vps1, active compounds read low 1 | S. cerevisiae deletion strains, locus YKR026C, strain gcn3, active compounds read low 0.994 | S. cerevisiae deletion strains, locus YKR091W, strain srl3, active compounds read low 0.989 | S. cerevisiae deletion strains, locus YLL001W, strain dnm1, active compounds read low 0.972 | S. cerevisiae deletion strains, locus YLL026W, active compounds read low 0.99 | S. cerevisiae deletion strains, locus YLL041C, strain sdh2, active compounds read low 1 | S. cerevisiae deletion strains, locus YLR027C, strain aat2, active compounds read low 0.987 | S. cerevisiae deletion strains, locus YLR039C, strain RIC1, active compounds read low 1.07 | S. cerevisiae deletion strains, locus YLR058C, strain SHM2, active compounds read low 1.01 | S. cerevisiae deletion strains, locus YLR102C, strain apc9, active compounds read low 0.992 | S. cerevisiae deletion strains, locus YLR113W, strain HOG1, active compounds read low 1.08 | S. cerevisiae deletion strains, locus YLR221C, strain rsa3, active compounds read low 0.994 | S. cerevisiae deletion strains, locus YLR258W, strain gsy2, active compounds read low 1.01 | S. cerevisiae deletion strains, locus YLR262C, strain YPT6 (second series), active compounds read low 0.999 | S. cerevisiae deletion strains, locus YLR262C, strain YPT6, active compounds read low 1.08 | S. cerevisiae deletion strains, locus YLR268W, strain sec22, active compounds read low 1 | S. cerevisiae deletion strains, locus YLR320W, strain mms22, active compounds read low 0.989 | S. cerevisiae deletion strains, locus YLR330W, strain CHS5, active compounds read low 1.01 | S. cerevisiae deletion strains, locus YLR342W, strain FKS1 (second series), active compounds read low 1.01 | S. cerevisiae deletion strains, locus YLR342W, strain FKS1, active compounds read low 0.976 | S. cerevisiae deletion strains, locus YLR357W, strain rsc2, active compounds read low 0.971 | S. cerevisiae deletion strains, locus YLR370C, strain arc18, active compounds read low 0.988 | S. cerevisiae deletion strains, locus YLR371W, strain rom2, active compounds read low 0.989 | S. cerevisiae deletion strains, locus YLR384C, strain iki3, active compounds read low 0.987 | S. cerevisiae deletion strains, locus YLR418C, strain cdc73, active compounds read low 1.02 | S. cerevisiae deletion strains, locus YML016C, strain PPZ1, active compounds read low 1.02 | S. cerevisiae deletion strains, locus YML032C, strain rad52, active compounds read low 0.977 | S. cerevisiae deletion strains, locus YML120C, strain ndi1, active compounds read low 0.997 | S. cerevisiae deletion strains, locus YML124C, strain tub3, active compounds read low 0.993 | S. cerevisiae deletion strains, locus YMR078C, strain ctf18, active compounds read low 0.987 | S. cerevisiae deletion strains, locus YMR125W, strain sto1, active compounds read low 0.994 | S. cerevisiae deletion strains, locus YMR129W, active compounds read low 0.978 | S. cerevisiae deletion strains, locus YMR205C, strain PFK2, active compounds read low 1 | S. cerevisiae deletion strains, locus YMR223W, strain ubp8, active compounds read low 0.996 | S. cerevisiae deletion strains, locus YMR231W, strain pep5, active compounds read low 0.99 | S. cerevisiae deletion strains, locus YMR263W, strain SAP30, active compounds read low 1.03 | S. cerevisiae deletion strains, locus YMR307W, strain GAS1, active compounds read low 0.992 | S. cerevisiae deletion strains, locus YNL067W, strain RPL9B, active compounds read low 1.02 | S. cerevisiae deletion strains, locus YNL071W, strain lat1, active compounds read low 1 | S. cerevisiae deletion strains, locus YNL128W, strain TEP1, active compounds read low 1.01 | S. cerevisiae deletion strains, locus YNL153C, strain GIM3, active compounds read low 1.04 | S. cerevisiae deletion strains, locus YNL175C, strain NOP13, active compounds read low 0.996 | S. cerevisiae deletion strains, locus YNL183C, strain NPR1, active compounds read low 1.01 | S. cerevisiae deletion strains, locus YNL197C, strain WHI3, active compounds read low 1.01 | S. cerevisiae deletion strains, locus YNL209W, strain ssb2, active compounds read low 1 | S. cerevisiae deletion strains, locus YNL224C, strain SQS1, active compounds read low 1.01 | S. cerevisiae deletion strains, locus YNL233W, strain BNI4, active compounds read low 1.02 | S. cerevisiae deletion strains, locus YNL248C, strain rpa49, active compounds read low 0.997 | S. cerevisiae deletion strains, locus YNL250W, strain rad50, active compounds read low 0.978 | S. cerevisiae deletion strains, locus YNL271C, strain bni1, active compounds read low 1 | S. cerevisiae deletion strains, locus YNL298W, strain CLA4, active compounds read low 1 | S. cerevisiae deletion strains, locus YNL307C, strain MCK1, active compounds read low 0.976 | S. cerevisiae deletion strains, locus YNL322C, strain KRE1 (second series), active compounds read low 0.991 | S. cerevisiae deletion strains, locus YNL322C, strain KRE1, active compounds read low 1.01 | S. cerevisiae deletion strains, locus YNR049C, strain mso1, active compounds read low 0.99 | S. cerevisiae deletion strains, locus YNR052C, strain pop2, active compounds read low 0.992 | S. cerevisiae deletion strains, locus YOL006C, strain TOP1, active compounds read low 1.13 | S. cerevisiae deletion strains, locus YOL012C, strain htz1 1.17 | S. cerevisiae deletion strains, locus YOL147C, strain pex11, active compounds read low 0.979 | S. cerevisiae deletion strains, locus YOR001W, strain rrp6, active compounds read low 0.992 | S. cerevisiae deletion strains, locus YOR061W, strain CKA2, active compounds read low 1.02 | S. cerevisiae deletion strains, locus YOR069W, strain VPS5, active compounds read low 1.01 | S. cerevisiae deletion strains, locus YOR070C, strain gyp1, active compounds read low 0.999 | S. cerevisiae deletion strains, locus YOR080W, strain dia2, active compounds read low 0.99 | S. cerevisiae deletion strains, locus YOR083W, strain WHI5 (second series), active compounds read low 1.01 | S. cerevisiae deletion strains, locus YOR083W, strain WHI5, active compounds read low 0.961 | S. cerevisiae deletion strains, locus YOR106W, strain vam3, active compounds read low 0.986 | S. cerevisiae deletion strains, locus YOR136W, strain idh2, active compounds read low 0.982 | S. cerevisiae deletion strains, locus YOR144C, strain elg1, active compounds read low 0.985 | S. cerevisiae deletion strains, locus YOR184W, strain ser1, active compounds read low 0.978 | S. cerevisiae deletion strains, locus YOR231W, strain MKK1, active compounds read low 1.07 | S. cerevisiae deletion strains, locus YOR265W, strain rbl2, active compounds read low 0.997 | S. cerevisiae deletion strains, locus YOR270C, strain vph1, active compounds read low 1.01 | S. cerevisiae deletion strains, locus YOR290C, strain snf2, active compounds read low 1.01 | S. cerevisiae deletion strains, locus YOR316C, strain cot1, active compounds read low 0.991 | S. cerevisiae deletion strains, locus YPL051W, strain arl3, active compounds read low 0.991 | S. cerevisiae deletion strains, locus YPL055C, strain LGE1, active compounds read low 1.06 | S. cerevisiae deletion strains, locus YPL078C, strain atp4, active compounds read low 0.961 | S. cerevisiae deletion strains, locus YPL106C, strain sse1, active compounds read low 1.01 | S. cerevisiae deletion strains, locus YPL240C, strain hsp82, active compounds read low 0.991 | S. cerevisiae deletion strains, locus YPL241C, strain CIN2, active compounds read low 1.01 | S. cerevisiae deletion strains, locus YPL256C, strain CLN2, active compounds read low 1.06 | S. cerevisiae deletion strains, locus YPR119W, strain clb2, active compounds read low 0.988 | S. cerevisiae deletion strains, locus YPR141C, strain kar3, active compounds read low 0.984 | S. cerevisiae deletion strains, locus YPR163C, strain tif3, active compounds read low 0.98 | S. cerevisiae deletion strains, locus YPR167C, strain met16, active compounds read low 0.996 | S. cerevisiae deletion strains, strain wtn01, active compounds read low 1.01 | S. cerevisiae strains, strain wild type, active compounds read low 1.01
